This is part of a sample that, as a whole, favours compounds with a hit. Of some 83,000 tested, about 20% had one in any assay.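 Compound tested at a single concentration for 48 hours in 96-well plates; a percent growth value below 10 was scored as active.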 Unmarked numbers belong to inactive results. Activity calls are given as the source filed them.
Assays:
Test in all cases: NCI-60 one-dose screen, 48 h (100 = growth as untreated, 0 = no growth, -100 = all killed)
Conditions in all cases: 10 µM
[1] = test system: HCT-15 colon
[2] = test system: HT29 colon
[3] = test system: SNB-75 CNS
[4] = test system: SNB-19 CNS
[5] = test system: U251 CNS
[6] = test system: PC-3 prostate
[7] = test system: SK-MEL-5 melanoma
[8] = test system: UACC-62 melanoma
[9] = test system: LOX IMVI melanoma
[10] = test system: SK-MEL-28 melanoma
[11] = test system: SK-MEL-2 melanoma
[12] = test system: EKVX NSCLC
[13] = test system: SN12C renal
[14] = test system: TK-10 renal
[15] = test system: ACHN renal
[16] = test system: CAKI-1 renal
[17] = test system: A498 renal
[18] = test system: CCRF-CEM leukemia
[19] = test system: MOLT-4 leukemia
[20] = test system: UO-31 renal

C=CCn1ccc(=O)nc1SC
growth [1]: 110%
growth [2]: 97.6%
growth [3]: 91.2%
growth [4]: 106%
growth [5]: 102%
growth [6]: 95.7%
growth [7]: 112%
growth [8]: 105%
growth [9]: 99.7%
growth [10]: 112%
growth [11]: 107%
growth [12]: 104%
growth [13]: 104%
growth [14]: 101%
growth [15]: 108%
growth [16]: 106%
growth [17]: 104%
growth [18]: 104%
growth [19]: 100%

COc1ccc(/C=C(\c2cc(OC)c(OC)c(OC)c2)c2nnc(-c3cccs3)o2)cc1
growth [1]: 103%
growth [2]: 90.7%
growth [3]: -10.5% (active)
growth [4]: 52.3%
growth [5]: 55.7%
growth [6]: 81.7%
growth [7]: 64.6%
growth [8]: 78.1%
growth [9]: 92.8%
growth [10]: 69.7%
growth [11]: 81.9%
growth [12]: 78.6%
growth [13]: 84.6%
growth [20]: 89.3%
growth [14]: 75.5%
growth [15]: 75.3%
growth [16]: 66.3%
growth [17]: 71.4%
growth [19]: 87.6%

COc1ccc(-c2ccccc2)cc1C(=O)c1ccc(-c2ccccc2)cc1
growth [1]: 63.1%
growth [2]: 41.8%
growth [3]: 87.5%
growth [4]: 81.3%
growth [5]: 77%
growth [6]: 71.6%
growth [7]: 73.1%
growth [8]: 62.2%
growth [9]: 77%
growth [10]: 76.5%
growth [11]: 58.9%
growth [12]: 88.8%
growth [13]: 96.6%
growth [20]: 60.6%
growth [14]: 88.3%
growth [15]: 105%
growth [16]: 52.2%
growth [17]: 93.6%
growth [19]: 65.9%

NC(=O)C12C(=O)NC(=O)C1(C(=O)O)C21CCCC1 (centres undefined)
growth [1]: 107%
growth [2]: 110%
growth [3]: 84.2%
growth [4]: 99.3%
growth [5]: 102%
growth [6]: 99%
growth [7]: 106%
growth [8]: 101%
growth [9]: 102%
growth [10]: 109%
growth [11]: 108%
growth [12]: 106%
growth [13]: 101%
growth [20]: 75.8%
growth [14]: 111%
growth [15]: 112%
growth [16]: 112%
growth [18]: 96.9%
growth [19]: 97.2%

C/C(=N/NC(=O)c1sc(=S)n(C)c1N)c1cc2cc(Cl)ccc2o1
growth [1]: 92.6%
growth [2]: 92.9%
growth [3]: 144%
growth [4]: 98.8%
growth [5]: 97.5%
growth [6]: 101%
growth [7]: 11.3%
growth [8]: 76.2%
growth [9]: 72.9%
growth [10]: 128%
growth [11]: 98.9%
growth [12]: 98.5%
growth [13]: 90.8%
growth [14]: 101%
growth [15]: 96%
growth [16]: 117%
growth [17]: -3.76% (active)
growth [18]: 81.8%
growth [19]: 76.5%

COc1ccc(-c2csc(-c3cc(Cl)cc(Cl)c3Cl)n2)cc1
growth [1]: 89.2%
growth [2]: 101%
growth [3]: 91.6%
growth [4]: 103%
growth [5]: 93.3%
growth [6]: 95%
growth [7]: 29.2%
growth [8]: 63%
growth [9]: 83.1%
growth [10]: 107%
growth [11]: 96.3%
growth [12]: 80.5%
growth [13]: 91.3%
growth [14]: 118%
growth [15]: 89.7%
growth [16]: 85.9%
growth [17]: 52.1%
growth [18]: 97.4%
growth [19]: 89%

Cn1c(N)c(N=Cc2ccccc2)c(=O)n(C)c1=O
growth [1]: 103%
growth [2]: 101%
growth [3]: 91.4%
growth [4]: 105%
growth [5]: 110%
growth [6]: 105%
growth [7]: 108%
growth [8]: 115%
growth [9]: 104%
growth [10]: 110%
growth [11]: 97.1%
growth [12]: 100%
growth [13]: 104%
growth [20]: 81.5%
growth [14]: 117%
growth [15]: 104%
growth [16]: 98%
growth [18]: 112%
growth [19]: 99.4%

O=c1oc2c3ccc4cnccc4c3[nH]c2c2ccccc12
growth [1]: 80.9%
growth [2]: -19.7% (active)
growth [3]: 14.1%
growth [4]: 14.6%
growth [5]: -35% (active)
growth [6]: 71.4%
growth [7]: 28.3%
growth [8]: 73.2%
growth [9]: 13.5%
growth [10]: 5.14% (active)
growth [11]: 67.1%
growth [12]: 74.2%
growth [13]: 73.8%
growth [14]: 79.3%
growth [15]: 63.5%
growth [16]: 54.3%
growth [17]: 55.5%
growth [18]: -1.54% (active)
growth [19]: 13.7%

CC(=O)CS(C)(=O)=O
growth [1]: 110%
growth [2]: 107%
growth [3]: 96.9%
growth [4]: 102%
growth [5]: 102%
growth [6]: 103%
growth [7]: 98%
growth [8]: 108%
growth [9]: 101%
growth [10]: 113%
growth [11]: 103%
growth [12]: 93.6%
growth [13]: 105%
growth [20]: 92.4%
growth [15]: 106%
growth [16]: 101%
growth [17]: 98.8%
growth [18]: 103%
growth [19]: 106%

COc1ccc(Cn2cc3c(c2-c2ccccc2)CC(C)(C)c2cnoc2-3)cc1
growth [1]: 34.8%
growth [2]: 12.5%
growth [3]: 13.1%
growth [4]: 55.2%
growth [5]: 43.8%
growth [6]: 28.8%
growth [7]: 13.1%
growth [8]: 54.6%
growth [9]: 35.1%
growth [10]: 58.7%
growth [11]: 53%
growth [12]: 38.7%
growth [13]: 50.6%
growth [20]: 43.9%
growth [14]: 75%
growth [15]: 53.9%
growth [16]: 6.85% (active)
growth [18]: 22.7%
growth [19]: 40%

CCCC(C)c1ccc(OCCCCCCN2CCNCC2)cc1 (centres undefined)
growth [1]: -39.3% (active)
growth [2]: 5.51% (active)
growth [3]: 35.9%
growth [4]: 56%
growth [5]: -2.39% (active)
growth [6]: 49.4%
growth [7]: 53.5%
growth [8]: -46.4% (active)
growth [9]: -88.3% (active)
growth [10]: 13.2%
growth [11]: 79%
growth [12]: 67.3%
growth [20]: 78.7%
growth [14]: 85%
growth [15]: 49.5%
growth [16]: 18.2%
growth [17]: 50.5%
growth [18]: 4.49% (active)
growth [19]: -27.6% (active)

CN(C)c1ccc2c(c1)OC(N)=C(C#N)C2c1ccc2c(c1)CCCN2C (centres undefined)
growth [1]: 15.8%
growth [2]: 10.5%
growth [3]: 42.7%
growth [4]: 33.3%
growth [5]: 19.5%
growth [6]: 27.3%
growth [7]: 21.4%
growth [8]: 34.4%
growth [9]: 42%
growth [10]: 61.5%
growth [11]: 30.7%
growth [12]: 34.5%
growth [20]: 51.4%
growth [14]: 70.3%
growth [15]: 52.8%
growth [16]: 40%
growth [17]: -8.42% (active)
growth [18]: 24.5%
growth [19]: 35.8%

O=C(N/N=C\c1cc(Cl)ccc1O)c1ccncc1
growth [1]: 26.3%
growth [2]: 65.4%
growth [3]: 74.2%
growth [4]: 62%
growth [5]: 43.9%
growth [6]: 61%
growth [7]: 37%
growth [8]: 46.2%
growth [9]: 30.9%
growth [10]: 64.5%
growth [11]: 96.9%
growth [12]: 83.2%
growth [20]: 41.6%
growth [14]: 66.3%
growth [15]: 27.7%
growth [16]: 49.2%
growth [17]: 104%
growth [18]: 11.3%
growth [19]: 15.9%

O=C(/C=C/c1ccc(Cl)cc1)c1ccc(Br)cc1
growth [1]: 90.4%
growth [2]: 73.7%
growth [3]: 101%
growth [4]: 99%
growth [5]: 89.4%
growth [6]: 97.4%
growth [7]: 105%
growth [8]: 92.6%
growth [9]: 83.4%
growth [10]: 96.5%
growth [11]: 104%
growth [12]: 97.2%
growth [20]: 90%
growth [14]: 81.2%
growth [15]: 104%
growth [16]: 101%
growth [17]: -44.1% (active)
growth [18]: 110%
growth [19]: 97.7%

NC1CCC(Nc2nc(NCc3ccc(-c4ccccc4O)nc3)c3ncn(C4CCCC4)c3n2)CC1 (centres undefined)
growth [1]: -4.18% (active)
growth [2]: -22.5% (active)
growth [3]: -70.1% (active)
growth [4]: 8.53% (active)
growth [5]: -23% (active)
growth [6]: -3.87% (active)
growth [7]: -94.1% (active)
growth [8]: -55% (active)
growth [9]: -82.8% (active)
growth [10]: -58.9% (active)
growth [11]: -81.4% (active)
growth [12]: -20.1% (active)
growth [20]: 14.2%
growth [14]: 0.221% (active)
growth [15]: -3.2% (active)
growth [16]: 14.1%
growth [17]: -82.1% (active)
growth [18]: -5.6% (active)
growth [19]: -11.2% (active)

CCN(CC)CCOC(=O)c1ccc(N=Nc2ccc(O)c(OC)c2)cc1
growth [1]: 103%
growth [2]: 90.7%
growth [3]: 89.3%
growth [4]: 104%
growth [5]: 87.1%
growth [6]: 95.4%
growth [7]: 92%
growth [8]: 99.8%
growth [9]: 92.2%
growth [10]: 107%
growth [11]: 87.8%
growth [12]: 99.2%
growth [20]: 87.8%
growth [14]: 87.2%
growth [15]: 105%
growth [16]: 97.4%
growth [17]: 80.8%
growth [18]: 99.5%
growth [19]: 93.8%

— PubChem BioAssay (NCI)
